Laboratory results reported in PubChem BioAssay (NCATS).
Results filed as inconclusive are left out. The source made the active and inactive calls. The call rests on the fitted dose curve; in most records, active means well fitted curve in the direction sought with a large enough effect; inconclusive means small, poorly fitted or top-dose-only effect, or another doubt; inactive means no such curve, though single readings can be large; an effect the other way counts as inactive or inconclusive.

Tested on: not listed separately
Test: qHTS of pediatric cancer cell lines to identify multiple opportunities for drug repurposing: Confirmatory screen for Rh30 cells (AID 1347126); further: nearly all actives have a fitted effect of over 55% in size; on activity change, negative = cytotoxic: on the % scale 0 is the no-effect control and ±100 the full control effect
Conditions: Rh30 rhabdomyosarcoma cell viability; series mostly up to 45.9 µM; activity change, negative = cytotoxic: at the top concentration
In short: (§1)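 Cells (500-1,000/well) in growth media were settled 5 h at 37 degrees C, then given compounds for 48 h. Viability was read as CellTiter-Glo luminescence. Primary runs used MIPE at 11 points (0.78 nM-46 µM) and NPC at 8 points (0.59 nM-46 µM); follow-ups used 11 points.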
Potency means the concentration at half of the fitted maximal effect.

| SMILES | Potency | activity change, negative = cytotoxic |
| --- | --- | --- |
| Clc1ccc2nsnc2c1NC1=NCCN1 | 7.37 µM (active) | – |
| CCC1(c2ccccc2)C(=O)NCNC1=O | – | 8.83% (inactive) |
| O=C1c2c(O)ccc(O)c2C(=O)c2c(NCCNCCO)ccc(NCCNCCO)c21 | 4.14 µM (active) | – |
| CC(C)Cc1ccc(C(C)C(=O)O)cc1 (stereo not drawn) | – | -3.35% (inactive) |
| CN(Cc1cnc2nc(N)nc(N)c2n1)c1ccc(C(=O)N[C@@H](CCC(=O)O)C(=O)O)cc1 | – | -18.1% (inactive) |
| CN1CCN(CCCN2c3ccccc3Sc3ccc(Cl)cc32)CC1 | 18.5 µM (active) | – |
| CS(=O)(=O)CCNCc1ccc(-c2ccc3ncnc(Nc4ccc(OCc5cccc(F)c5)c(Cl)c4)c3c2)o1 | 14.7 µM (active) | – |
| CC(CCc1ccc(O)cc1)NCCc1ccc(O)c(O)c1 (stereo not drawn) | – | 14.5% (inactive) |
| CC(COc1ccccc1)N(CCCl)Cc1ccccc1 (stereo not drawn) | 16.5 µM (active) | – |
| CCCCc1oc2ccccc2c1C(=O)c1cc(I)c(OCCN(CC)CC)c(I)c1 | 56.2 µM (active) | – |
| CS(=O)(=O)Nc1ccc([N+](=O)[O-])cc1Oc1ccccc1 | – | -2.97% (inactive) |
| NC12CC3CC(CC(C3)C1)C2 | – | 6.06% (inactive) |
| O=C(Nc1ccc([N+](=O)[O-])cc1Cl)c1cc(Cl)ccc1O | 2.29 µM (active) | – |
| COC(=O)Nc1nc2ccc(C(=O)c3cccs3)cc2[nH]1 | – | 7.17% (inactive) |
| O=C(c1ccc(OCCN2CCCCC2)cc1)c1c(-c2ccc(O)cc2)sc2cc(O)ccc12 | 3.69 µM (active) | – |
| Clc1ccc(C(c2ccccc2Cl)C(Cl)Cl)cc1 (stereo not drawn) | – | -7.51% (inactive) |
| CC[C@@]1(O)C(=O)OCc2c1cc1n(c2=O)Cc2cc3c(CN(C)C)c(O)ccc3nc2-1 | 2.93 µM (active) | – |

Tested on: not listed separately
Test: qHTS of pediatric cancer cell lines to identify multiple opportunities for drug repurposing: Confirmatory screen for Saos-2 cells (AID 1347127); further: nearly all actives have a fitted effect of over 60% in size;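 on activity change, negative = cytotoxic: plate controls were DMSO for no effect and bortezomib for full effect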
Conditions: Saos-2 osteosarcoma cell viability; series mostly up to 45.9 µM; activity change, negative = cytotoxic: at the top concentration
In short: as §1

| SMILES | Potency | activity change, negative = cytotoxic | outcome |
| --- | --- | --- | --- |
| Clc1ccc2nsnc2c1NC1=NCCN1 | 20.8 µM (active) | – | – |
| CCC1(c2ccccc2)C(=O)NCNC1=O | – | 1.48% (inactive) | – |
| O=C1c2c(O)ccc(O)c2C(=O)c2c(NCCNCCO)ccc(NCCNCCO)c21 | 0.737 µM (active) | – | – |
| COc1cc2c(c(OC)c1OC)-c1ccc(OC)c(=O)cc1[C@@H](NC(C)=O)CC2 | 0.0447 µM (active) | – | – |
| NC(=O)NO | – | 5.96% (inactive) | – |
| CC(COc1ccccc1)N(CCCl)Cc1ccccc1 (stereo not drawn) | 14.7 µM (active) | – | – |
| CCCCc1oc2ccccc2c1C(=O)c1cc(I)c(OCCN(CC)CC)c(I)c1 | 44.7 µM (active) | – | – |
| CS(=O)(=O)Nc1ccc([N+](=O)[O-])cc1Oc1ccccc1 | – | 24.6% (inactive) | – |
| NC12CC3CC(CC(C3)C1)C2 | – | – | inactive |
| O=C(Nc1ccc([N+](=O)[O-])cc1Cl)c1cc(Cl)ccc1O | 2.29 µM (active) | – | – |
| COC(=O)Nc1nc2ccc(C(=O)c3cccs3)cc2[nH]1 | 0.131 µM (active) | – | – |
| CC(C)C(=O)Nc1ccc([N+](=O)[O-])c(C(F)(F)F)c1 | – | – | inactive |
| Clc1ccc(C(c2ccccc2Cl)C(Cl)Cl)cc1 (stereo not drawn) | – | -14.9% (inactive) | – |
| CC[C@@]1(O)C(=O)OCc2c1cc1n(c2=O)Cc2cc3c(CN(C)C)c(O)ccc3nc2-1 | 0.208 µM (active) | – | – |

Tested on: not listed separately
Test: qHTS of pediatric cancer cell lines to identify multiple opportunities for drug repurposing: Confirmatory screen for OHS-50 cells (AID 1347128);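 further: compound exposure lasted 48 h at 37 degrees C; nearly all actives have a fitted effect of over 55% in size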; on activity change, negative = cytotoxic: on the % scale 0 is the no-effect control and ±100 the full control effect
Conditions: OHS-50 osteosarcoma cells viability; series mostly up to 45.9 µM; activity change, negative = cytotoxic: at the top concentration
In short: as §1

| SMILES | activity change, negative = cytotoxic | Potency |
| --- | --- | --- |
| CCC1(c2ccccc2)C(=O)NCNC1=O | -4.7% (inactive) | – |
| O=C1c2c(O)ccc(O)c2C(=O)c2c(NCCNCCO)ccc(NCCNCCO)c21 | – | 2.33 µM (active) |
| CC(C)Cc1ccc(C(C)C(=O)O)cc1 (stereo not drawn) | 7.41% (inactive) | – |
| CN(Cc1cnc2nc(N)nc(N)c2n1)c1ccc(C(=O)N[C@@H](CCC(=O)O)C(=O)O)cc1 | – | 0.0131 µM (active) |
| NC(=O)NO | -11.1% (inactive) | – |
| CCCCc1oc2ccccc2c1C(=O)c1cc(I)c(OCCN(CC)CC)c(I)c1 | – | 44.7 µM (active) |
| CS(=O)(=O)Nc1ccc([N+](=O)[O-])cc1Oc1ccccc1 | -1.07% (inactive) | – |
| NC12CC3CC(CC(C3)C1)C2 | 7.41% (inactive) | – |
| O=C(Nc1ccc([N+](=O)[O-])cc1Cl)c1cc(Cl)ccc1O | – | 1.62 µM (active) |
| COC(=O)Nc1nc2ccc(C(=O)c3cccs3)cc2[nH]1 | – | 0.208 µM (active) |
| Clc1ccc(C(c2ccccc2Cl)C(Cl)Cl)cc1 (stereo not drawn) | -8.97% (inactive) | – |
| CC[C@@]1(O)C(=O)OCc2c1cc1n(c2=O)Cc2cc3c(CN(C)C)c(O)ccc3nc2-1 | – | 0.329 µM (active) |

Target: N-terminal Xaa-Pro-Lys N-methyltransferase 1 (Homo sapiens) (UniProt Q9BV86)
Test: qHTS Assay for Inhibitors of N-terminal methyltransferase 1 (NTMT1): LOPAC validation of the NTMT1 SAHH-coupled ThioGlo3 Assay (AID 1347143);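 further: SAH from peptide methylation measured as thiol fluorescence via SAHH coupling and ThioGlo3; nearly all actives have a fitted effect of over 70% in size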; on activity change, negative = inhibition: on the % scale 0 is the no-effect control and ±100 the full control effect
Conditions: recombinant NTMT1, SAHH-coupled ThioGlo3 fluorescence; series mostly up to 114 µM; activity change, negative = inhibition: at the top concentration
In short: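 In this qHTS pilot against the LOPAC set, 125nM NTMT1 met compounds tested at multiple concentrations, and fluorescence was normalized to background.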

Sequence of N-terminal Xaa-Pro-Lys N-methyltransferase 1 (Homo sapiens) (Q9BV86 whole entry, looked up): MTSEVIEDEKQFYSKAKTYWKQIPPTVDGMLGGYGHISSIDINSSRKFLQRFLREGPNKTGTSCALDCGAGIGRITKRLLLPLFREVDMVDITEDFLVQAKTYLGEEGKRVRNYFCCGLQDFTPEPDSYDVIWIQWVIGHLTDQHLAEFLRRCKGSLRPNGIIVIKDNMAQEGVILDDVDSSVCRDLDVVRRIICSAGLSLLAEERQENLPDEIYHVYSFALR

| SMILES | activity change, negative = inhibition | Potency |
| --- | --- | --- |
| Cn1c(=O)c2[nH]cnc2n(C)c1=O | -3.17% (inactive) | – |
| CCC1(c2ccccc2)C(=O)NCNC1=O | -9.22% (inactive) | – |
| O=C1c2c(O)ccc(O)c2C(=O)c2c(NCCNCCO)ccc(NCCNCCO)c21 | – | 50.1 µM (active) |
| CC(C)Cc1ccc(C(C)C(=O)O)cc1 (stereo not drawn) | -7.59% (inactive) | – |
| CN(Cc1cnc2nc(N)nc(N)c2n1)c1ccc(C(=O)N[C@@H](CCC(=O)O)C(=O)O)cc1 | – | 79.4 µM (active) |
| CN1CCN(CCCN2c3ccccc3Sc3ccc(Cl)cc32)CC1 | – | 44.7 µM (active) |
| Cc1ccccc1N1C(=O)c2cc(S(N)(=O)=O)c(Cl)cc2NC1C (stereo not drawn) | – | 79.4 µM (active) |
| CCOC(=O)Nc1ccc(NCc2ccc(F)cc2)nc1N | – | 50.1 µM (active) |
| NC(=O)NO | -15.7% (inactive) | – |
| CC(=O)OCC(CCn1cnc2cnc(N)nc21)COC(C)=O | – | 56.2 µM (active) |
| OCCN(CCO)c1nc(N2CCCCC2)c2nc(N(CCO)CCO)nc(N3CCCCC3)c2n1 | – | 79.4 µM (active) |
| CC1COc2c(N3CCN(C)CC3)c(F)cc3c(=O)c(C(=O)O)cn1c23 (stereo not drawn) | – | 56.2 µM (active) |
| O=C1Cc2cc(CCN3CCN(c4nsc5ccccc45)CC3)c(Cl)cc2N1 | – | 44.7 µM (active) |
| Cc1cnc(C(=O)NCCc2ccc(S(=O)(=O)NC(=O)NC3CCCCC3)cc2)cn1 | -11.9% (inactive) | – |
| NC12CC3CC(CC(C3)C1)C2 | 3.17% (inactive) | – |
| CC[N+](CC)(CC)CCOc1cccc(OCC[N+](CC)(CC)CC)c1OCC[N+](CC)(CC)CC | – | 44.7 µM (active) |
| COc1cc2nc(N3CCN(C(=O)c4ccco4)CC3)nc(N)c2cc1OC | – | 28.2 µM (active) |
| CC[C@@]1(O)C(=O)OCc2c1cc1n(c2=O)Cc2cc3c(CN(C)C)c(O)ccc3nc2-1 | 68.1% (inactive) | – |
| Nc1ccn([C@H]2CC[C@@H](CO)O2)c(=O)n1 | -12.2% (inactive) | – |
| CC#C[C@]1(O)CC[C@H]2[C@@H]3CCC4=CC(=O)CCC4=C3[C@@H](c3ccc(N(C)C)cc3)C[C@@]21C | – | 11.2 µM (active) |
